ELG1 DNA repair – blocks ELG1-dependent DNA repair in HEK293T cells; AID 504467; Potency, µM (doses to about 46.1 µM), without a hit: at the top dose activity change, negative = inhibition, actives largely listed as inhibitors; HEK293T ELG1-luciferase reporter, luminescence, 16 h; DNA damage induced by 5-fluorouridine; 330,000 compounds, 2.3% hits; note: potency is the fitted concentration of half-maximal effect; nearly all actives have a fitted effect of over 55% in size
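Reporter activity after DNA damage by 5-fluorouridine is monitored. Compound-treated cells incubate 16 hr at 37 °C, then ONE-Glo is added for 30 min before luminescence reading.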
B2AR arrestin – recruits beta-arrestin to the human beta2-adrenergic receptor; Potency, µM (titrated, usually from 46.1 µM), inactives show top-dose activation, actives largely listed as activators; beta-arrestin recruitment to beta2AR, cell-based reporter; P07550; 330,000 compounds, 0.02% hits;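 note: potency is the fitted concentration of half-maximal effect; 0% = DMSO controls and full agonism = EC100 isoproterenol or metaproterenol; nearly all actives have a fitted effect of over 65% in size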
TSHR antag – blocks TSH signaling through the human TSH receptor. activity change, negative = inhibition, % at 11.5 µM. 330,000 compounds, 0.2% hits. TSHR-expressing cells, TSH-stimulated cAMP HTRF, 2 h; hits give low values. P16473;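 active = activity change below a set negative limit, meaning inhibition stronger than a set level, cut at about -70% in these data; inconclusive = activity change between two set negative limits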
Target sequence (P16473 whole entry, looked up): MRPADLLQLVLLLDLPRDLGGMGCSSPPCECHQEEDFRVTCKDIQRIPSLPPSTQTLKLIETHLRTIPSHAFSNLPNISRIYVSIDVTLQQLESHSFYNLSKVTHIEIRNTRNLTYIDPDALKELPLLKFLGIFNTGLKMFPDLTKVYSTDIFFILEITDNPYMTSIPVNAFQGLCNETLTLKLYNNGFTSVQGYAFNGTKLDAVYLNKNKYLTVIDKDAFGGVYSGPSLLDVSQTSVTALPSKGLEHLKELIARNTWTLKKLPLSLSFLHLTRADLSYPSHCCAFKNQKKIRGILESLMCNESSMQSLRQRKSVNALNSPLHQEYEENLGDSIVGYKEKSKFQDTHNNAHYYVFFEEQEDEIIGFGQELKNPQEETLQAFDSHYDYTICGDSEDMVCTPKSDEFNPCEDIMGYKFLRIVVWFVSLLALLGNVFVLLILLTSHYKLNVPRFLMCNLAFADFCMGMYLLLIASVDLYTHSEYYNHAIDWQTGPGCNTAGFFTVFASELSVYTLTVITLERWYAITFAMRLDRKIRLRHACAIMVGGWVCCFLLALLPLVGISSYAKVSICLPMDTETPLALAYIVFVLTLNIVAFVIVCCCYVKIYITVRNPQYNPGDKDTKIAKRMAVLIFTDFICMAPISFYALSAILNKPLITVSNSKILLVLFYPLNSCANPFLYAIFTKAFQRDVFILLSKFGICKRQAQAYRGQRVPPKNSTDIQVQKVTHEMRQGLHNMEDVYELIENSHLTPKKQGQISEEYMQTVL
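Read-out is FRET at 665 nm (cryptate excitation 337 nm) from a cryptate-tagged anti-cAMP antibody, competed by cell cAMP against cAMP-d2. Compounds are tested on freshly harvested TSHR cells challenged with 4nM TSH (EC80) for 2 hours at 37 deg C.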
RORgamma inh – inhibitors of mouse ROR gamma transcriptional activity | Drosophila S2 Gal4-RORgamma UAS-luciferase reporter, 20 h | Potency, µM (highest dose often 53.6 µM), inactives show at the top dose activity change, negative = inhibition, usual class: inhibitors | 310,000 compounds, 5.4% hits | AID 2551; note: potency is the fitted concentration of half-maximal effect; nearly all actives have a fitted effect of over 60% in size
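Drosophila S2 cells stably expressing Gal4-DBD/mouse RORγ fusion under metallothionein promoter plus UAS-luciferase; compound 1 h, then 700 uM CuSO4 induction for 20 h at ambient temperature; inhibition read as reduced luminescence.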
VP16 counter – inhibits Gal4-VP16 luciferase reporter, ROR gamma counter-screen; Drosophila S2 Gal4-VP16 UAS-luciferase, luminescence, 20 h; Potency, µM (highest dose often 53.6 µM), without a hit: at the highest dose activity, negative = inhibition, actives largely listed as inhibitors; 310,000 compounds, 3.5% hits;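 note: Gal4-VP16 expression switched on by copper sulfate through the metallothionein promoter; potency is the fitted concentration of half-maximal effect; nearly all actives have a fitted effect of over 50% in size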
Starred values were filed as active, the others as inactive. Rows were chosen to be rich in hits. Some 7.5% of all compounds tested hit in one or more screens of this group. Unless noted, calls come from the whole dose curve; as a rule, active = well fitted curve in the direction sought with a large enough effect; inconclusive = small, poorly fitted or top-dose-only effect, or another doubt; inactive = no such curve, though single readings can be large; an effect the other way counts as inactive or inconclusive. Unless noted, % is set by controls: 0 for no effect and ±100 for the full control effect.

For O=C(CCN1CCOCC1)NNC(=S)NC(=O)c1ccccc1 the results were ELG1 DNA repair inconclusive, B2AR arrestin 0%, TSHR antag 4, RORgamma inh 14µM* and VP16 counter -1%.
`CCC(Sc1nc2ccccc2o1)C(=O)O` (stereo unspecified) gave ELG1 DNA repair 12%, B2AR arrestin 0%, TSHR antag 1, RORgamma inh -15% and VP16 counter 2%.
For CCOC(=O)N1CCN(C(=S)NC(=O)c2c(-c3c(Cl)cccc3Cl)noc2C)CC1 the results were ELG1 DNA repair inconclusive, B2AR arrestin 0%, TSHR antag -7, RORgamma inh 0.25µM* and VP16 counter 0.79µM*.
CC(C)NC(=O)N1CC[C@@]2(CCCN(C(=O)c3ccncc3)C2)C1 was read as RORgamma inh -12% and VP16 counter 8%.
`Cc1ccc(NC(=S)N(CCN(C)C)C(C)c2ccco2)c(C)c1` (stereo unspecified) gave ELG1 DNA repair -3%, B2AR arrestin 0%, TSHR antag 1, RORgamma inh -37% and VP16 counter 2%.
Screening COc1ccc(-c2nnc3n2N=C(c2ccc(OC)cc2OC)CS3)cc1 returned RORgamma inh inconclusive and VP16 counter -12%.
Cc1cccc(NNC(N)=S)c1C was read as ELG1 DNA repair -4%, B2AR arrestin -1%, TSHR antag -1, RORgamma inh 10µM* and VP16 counter inconclusive.
Screening CC(C)NC(=O)C1CCN(C2CCN(C(=O)c3cc4c(s3)CCCCC4)CC2)CC1 returned ELG1 DNA repair -14%, B2AR arrestin 0%, TSHR antag 3, RORgamma inh 10µM* and VP16 counter 7.9µM*.
Screening Cc1c(NC(=O)c2cc3c(s2)-c2ccccc2OC3)cccc1[N+](=O)[O-] returned ELG1 DNA repair 23µM*, B2AR arrestin 0%, TSHR antag -21, RORgamma inh 39% and VP16 counter -2%.
`COCCNC(=S)Nc1ccc(S(=O)(=O)Nc2ncccn2)cc1` gave ELG1 DNA repair -19%, B2AR arrestin 0%, TSHR antag -22, RORgamma inh -3% and VP16 counter 6%.
For COc1ccc(-c2n[nH]c(=S)n2/N=C/c2cccn2C)cc1 the results were ELG1 DNA repair 2%, B2AR arrestin 4%, TSHR antag -8, RORgamma inh 25% and VP16 counter 0%.
Screening CCCn1cnc2sc(CC)cc2c1=O returned ELG1 DNA repair inconclusive, B2AR arrestin -3%, TSHR antag 12, RORgamma inh 35% and VP16 counter -7%.
`Cc1ccc(C(=O)NC(=S)NNS(=O)(=O)c2ccccc2)cc1` gave ELG1 DNA repair 6%, B2AR arrestin 6%, TSHR antag -3, RORgamma inh 3.2µM* and VP16 counter 14µM*.
Cc1ccc(NC2Sc3ccccc3NC2=O)cc1 (stereo unspecified) was read as ELG1 DNA repair inconclusive, B2AR arrestin 0%, TSHR antag -10, RORgamma inh 11µM* and VP16 counter inconclusive.
`Cc1cccc(NC(=O)c2onc3c2CCCC3)n1` gave ELG1 DNA repair inconclusive, B2AR arrestin 0%, TSHR antag 8, RORgamma inh 2µM* and VP16 counter 5.6µM*.
C/C=C/c1ccc(OC(C)[C@@H](O)c2ccc(O)c(OC)c2)c(OC)c1 (stereo partly specified) was read as RORgamma inh 36% and VP16 counter -8%.
`CCCN=C1N(CC)C[C@@H]2[C@@H]3C(=O)N(C)C(=O)[C@@H]3[C@](C)(C(=O)OC)N12` gave ELG1 DNA repair 17%, B2AR arrestin -1% and TSHR antag 22.

Screening data deposited in PubChem BioAssay by National Center for Advancing Translational Sciences (NCATS).
